# The supplement of paper PMC8728848
# Shown is part of a subset that was picked to be rich in the strongest signals.
# How the values were obtained:
# Assay in all cases: glycan array binding signal (z-score within array); higher = stronger binding
# Conditions in all cases: glycan notation: IUPAC condensed, linker removed
# [1] = molecular target: Fuc(a1-2)Gal(b1-3)GlcNAc(b1-3)[Neu5Ac(a2-6)Gal(b1-4)GlcNAc(b1-6)]Gal(b1-4)Glc
# In short: (§1)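 From the Consortium for Functional Glycomics database, 3228 arrays were curated, keeping only those whose protein sequence was available. Binding is given as a within-array Z-score averaged across arrays sharing a protein sequence and across linkers. Negative Z-scores can be read as non-binding.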
# [2] = molecular target: Fuc(a1-2)Gal(b1-4)GlcNAc(b1-2)Man
# In short: as §1
# [3] = molecular target: Fuc(a1-2)Gal(b1-4)GlcNAc(b1-3)Gal(b1-4)GlcNAc
# In short: as §1
# [4] = molecular target: Fuc(a1-2)Gal(b1-4)[Fuc(a1-3)]GlcNAc
# In short: as §1
# [5] = molecular target: Fuc(a1-2)Gal6S(b1-3)GlcNAc
# In short: as §1
# [6] = molecular target: Fuc(a1-2)Gal6S(b1-3)GlcNAc6S
# In short: as §1
# [7] = molecular target: Fuc(a1-2)[Gal(a1-3)]Gal(b1-4)Glc
# In short: as §1
# [8] = molecular target: Fuc(a1-2)[Gal(a1-3)]Gal(b1-4)GlcNAc(b1-3)[Fuc(a1-2)[Gal(a1-3)]Gal(b1-4)GlcNAc(b1-6)]GalNAc
# In short: as §1
# [9] = molecular target: Fuc(a1-2)[GalNAc(a1-3)]Gal(b1-4)GlcNAc(b1-3)Gal(b1-4)GlcNAc
# In short: as §1
# [10] = molecular target: Fuc(a1-2)[GalNAc(b1-3)]Gal
# In short: as §1
# [11] = molecular target: Fuc(a1-3)[Gal(b1-4)]GlcNAc(b1-3)Gal(b1-3)[Fuc(a1-4)]GlcNAc
# In short: as §1
# Gal(b1-2)Gal = molecular target: Gal(b1-2)Gal
# In short: as §1
# [12] = molecular target: Gal(b1-3)GalNAc(a1-3)[Fuc(a1-2)]Gal(b1-4)Glc
# In short: as §1
# [13] = molecular target: Gal(b1-3)GlcNAc(b1-3)Gal(b1-4)GlcNAc(b1-3)Gal(b1-4)GlcNAc(b1-2)[Gal(b1-3)GlcNAc(b1-3)Gal(b1-4)GlcNAc(b1-3)Gal(b1-4)GlcNAc(b1-6)]Man(a1-6)[Gal(b1-3)GlcNAc(b1-3)Gal(b1-4)GlcNAc(b1-3)Gal(b1-4)GlcNAc(b1-2)Man(a1-3)]Man(b1-4)GlcNAc(b1-4)[Fuc(a1-6)]GlcNAc
# In short: as §1
# [14] = molecular target: Gal(b1-3)GlcNAc(b1-3)Gal(b1-4)[Fuc(a1-3)]GlcNAc
# In short: as §1
# [15] = molecular target: Gal(b1-3)[Fuc(a1-4)]GlcNAc(b1-3)Gal(b1-4)[Fuc(a1-3)]GlcNAc
# In short: as §1
# Gal(b1-4)Gal = molecular target: Gal(b1-4)Gal
# In short: as §1
# [16] = molecular target: Gal(b1-4)GalNAc(b1-3)[Fuc(a1-2)]Gal(b1-4)GlcNAc
# In short: as §1
# Gal(b1-4)Glc = molecular target: Gal(b1-4)Glc
# In short: as §1
# Gal(b1-4)GlcNAc(b1-2)Man = molecular target: Gal(b1-4)GlcNAc(b1-2)Man
# In short: as §1
# [17] = molecular target: Gal(b1-4)GlcNAc(b1-2)Man(a1-3)[Gal(b1-4)GlcNAc(b1-2)Man(a1-6)][Gal(b1-4)GlcNAc(b1-4)]Man(b1-4)GlcNAc(b1-4)[Fuc(a1-6)]GlcNAc
# In short: as §1
# [18] = molecular target: Gal(b1-4)GlcNAc(b1-2)Man(a1-3)[Man(a1-6)]Man(b1-4)GlcNAc(b1-4)GlcNAc
# In short: as §1
# [19] = molecular target: Gal(b1-4)GlcNAc(b1-2)[Gal(b1-4)GlcNAc(b1-4)]Man(a1-3)[Gal(b1-4)GlcNAc(b1-2)Man(a1-6)]Man(b1-4)GlcNAc(b1-4)GlcNAc
# In short: as §1
# [20] = molecular target: Gal(b1-4)GlcNAc(b1-2)[Gal(b1-4)GlcNAc(b1-4)]Man(a1-3)[GlcNAc(b1-4)][Gal(b1-4)GlcNAc(b1-2)[Gal(b1-4)GlcNAc(b1-6)]Man(a1-6)]Man(b1-4)GlcNAc(b1-4)GlcNAc
# In short: as §1
# [21] = molecular target: Gal(b1-4)GlcNAc(b1-3)Gal(b1-4)GlcNAc(b1-2)Man(a1-3)[Gal(b1-4)GlcNAc(b1-3)Gal(b1-4)GlcNAc(b1-2)Man(a1-6)]Man(b1-4)GlcNAc(b1-4)[Fuc(a1-6)]GlcNAc
# In short: as §1
# [22] = molecular target: Gal(b1-4)GlcNAc(b1-3)Gal(b1-4)GlcNAc(b1-2)[Gal(b1-4)GlcNAc(b1-3)Gal(b1-4)GlcNAc(b1-6)]Man(a1-6)[Gal(b1-4)GlcNAc(b1-3)Gal(b1-4)GlcNAc(b1-2)Man(a1-3)]Man(b1-4)GlcNAc(b1-4)GlcNAc
# In short: as §1
# [23] = molecular target: Gal(b1-4)GlcNAc(b1-3)Gal(b1-4)GlcNAc(b1-3)Gal(b1-4)GlcNAc
# In short: as §1
# [24] = molecular target: Gal(b1-4)GlcNAc(b1-6)GalNAc
# In short: as §1
binder,measurement,setting,value
Mermaid2 (Stilbonema majum) (protein) MGSSHHHHHHSSGLVPRGSHMAASGWLRSPQGTVVKLYRRSLSWSKADEFCKDVDGRLVVDRTADMHLFLIKNVLKEKKSRVWVGLRRTAPHSRTWIWSDGTRQNEDDLNTNLWLRDEPNDAAGEEECALFMYSPWEKAWGLNDYLCRGGCRSYQFICEKGIR,glycan array binding signal (z-score),[1],0.333
same,glycan array binding signal (z-score),[2],1.76
same,glycan array binding signal (z-score),[3],-0.575
same,glycan array binding signal (z-score),[4],0.558
same,glycan array binding signal (z-score),[5],-0.388
same,glycan array binding signal (z-score),[6],4.48
same,glycan array binding signal (z-score),[7],-0.23
same,glycan array binding signal (z-score),[8],-0.477
same,glycan array binding signal (z-score),[9],-0.302
same,glycan array binding signal (z-score),[10],-0.551
same,glycan array binding signal (z-score),[11],-0.144
same,glycan array binding signal (z-score),Gal(b1-2)Gal,-0.539
same,glycan array binding signal (z-score),[12],3.31
same,glycan array binding signal (z-score),[13],4.69
same,glycan array binding signal (z-score),[14],-0.471
same,glycan array binding signal (z-score),[15],-0.152
same,glycan array binding signal (z-score),Gal(b1-4)Gal,6.71
same,glycan array binding signal (z-score),[16],0.467
same,glycan array binding signal (z-score),Gal(b1-4)Glc,-0.205
same,glycan array binding signal (z-score),Gal(b1-4)GlcNAc(b1-2)Man,1.07
same,glycan array binding signal (z-score),[17],-0.652
same,glycan array binding signal (z-score),[18],3.75
same,glycan array binding signal (z-score),[19],0.034
same,glycan array binding signal (z-score),[20],-0.17
same,glycan array binding signal (z-score),[21],-0.278
same,glycan array binding signal (z-score),[22],5.21
same,glycan array binding signal (z-score),[23],0.308
same,glycan array binding signal (z-score),[24],-0.317
